Data as given in ChEMBL document CHEMBL2218924, “A broad activity screen in support of a chemogenomic map for kinase signalling research and drug discovery” (Biochem J, 2013).

These molecules were tested against T1, cAMP-dependent protein kinase catalytic subunit PRKX (Homo sapiens) (UniProt P51817). Conditions: at 1 µM.
T1 sequence (whole entry): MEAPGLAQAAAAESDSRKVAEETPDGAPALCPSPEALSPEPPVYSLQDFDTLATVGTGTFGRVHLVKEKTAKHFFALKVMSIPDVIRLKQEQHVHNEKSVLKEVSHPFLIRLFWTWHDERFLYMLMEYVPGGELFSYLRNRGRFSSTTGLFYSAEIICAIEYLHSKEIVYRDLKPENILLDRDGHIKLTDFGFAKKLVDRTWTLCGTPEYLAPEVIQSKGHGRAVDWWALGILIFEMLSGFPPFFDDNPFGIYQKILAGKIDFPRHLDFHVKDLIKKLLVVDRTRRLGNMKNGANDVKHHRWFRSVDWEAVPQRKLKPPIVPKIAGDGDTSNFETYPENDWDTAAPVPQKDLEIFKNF

Row | SMILES | residual activity
1 | O=S(=O)(c1cccc2cnccc12)N1CCCNCC1 | 21%
2 | O=S(=O)(NCCNC/C=C/c1ccc(Br)cc1)c1cccc2cnccc12 | 0%
3 | CCCCc1c(-c2ccc(OC)cc2)[nH]c2nccnc12 | 84%
4 | CCN(CC)CCNC(=O)c1c(C)[nH]c(/C=C2\C(=O)Nc3ccc(Cl)cc32)c1C | 63%
5 | Cn1c2ccccc2c2c3c(c4c5ccccc5n(CCC#N)c4c21)CNC3=O | 19%
6 | CN([C@@H](Cc1ccc(OS(=O)(=O)c2cccc3cnccc23)cc1)C(=O)N1CCN(c2ccccc2)CC1)S(=O)(=O)c1cccc2cnccc12 | 116%
7 | O=C1NC(=O)C(c2cn(CCCn3ccnc3)c3ccccc23)=C1Nc1ccccc1 | 80%
8 | COc1ccc(COc2ccc(Cc3cnc(N)nc3N)cc2OC)cc1 | 98%
9 | N#C/C(=C1/Nc2ccccc2S1)c1ccnc(NCCc2cccnc2)n1 | 83%
10 | CN(C)S(=O)(=O)c1ccc2c(c1)/C(=C/c1cc3c([nH]1)CCCC3)C(=O)N2 | 95%
11 | O=C(Nc1nc2ccccc2n1CCN1CCOCC1)c1cccc([N+](=O)[O-])c1 | 108%
12 | NC(=O)c1ccc(-c2nc(-c3ccc4c(c3)OCCO4)c(-c3ccccn3)[nH]2)cc1 | 82%
13 | O=C1Nc2ccccc2/C1=C\c1c(Cl)[nH]c2ccccc12 | 125%
14 | O=C(c1cc2cc(O)ccc2[nH]1)c1cc2cc(O)ccc2[nH]1 | 81%
15 | COc1cc2nccc(Oc3ccc(NC(=O)Nc4cc(C)on4)c(Cl)c3)c2cc1OC | 97%
16 | O=c1c(-c2ccc(F)cc2)c(-c2ccncc2)[nH]n1-c1ccc(Cl)cc1 | 78%
17 | Oc1cccc(-c2nc(N3CCOCC3)c3oc4ncccc4c3n2)c1 | 96%
18 | N#Cc1c(NC(=O)c2cccc3ccccc23)sc2c1CCCC2 | 80%
19 | COc1ccc(CNC(=O)Nc2ncc([N+](=O)[O-])s2)cc1 | 55%

Each molecule was assayed against T1, cAMP-dependent protein kinase catalytic subunit PRKX (Homo sapiens). Conditions: at 10 µM.

Row | SMILES | residual activity
20 | N#C/C(=C\c1ccc(O)c(O)c1)C(=O)NCc1ccccc1 | 70%
21 | O=S(=O)(c1cccc2cnccc12)N1CCCNCC1 | 2%
22 | O=C(Nc1ccc(Cl)cc1)c1ccccc1NCc1ccncc1 | 50%
23 | COc1ccc2c(c1)c(C1=C(c3c[nH]c4ccccc34)C(=O)NC1=O)cn2CCCN(C)C | 79%
24 | O=S(=O)(NCCNC/C=C/c1ccc(Br)cc1)c1cccc2cnccc12 | 0%
25 | CCCCc1c(-c2ccc(OC)cc2)[nH]c2nccnc12 | 101%
26 | CCN(CC)CCNC(=O)c1c(C)[nH]c(/C=C2\C(=O)Nc3ccc(Cl)cc32)c1C | 37%
27 | Cn1c2ccccc2c2c3c(c4c5ccccc5n(CCC#N)c4c21)CNC3=O | 20%
28 | CN([C@@H](Cc1ccc(OS(=O)(=O)c2cccc3cnccc23)cc1)C(=O)N1CCN(c2ccccc2)CC1)S(=O)(=O)c1cccc2cnccc12 | 62%
29 | CCOc1nc(NC(=O)Cc2cc(OC)ccc2OC)cc(N)c1C#N | 55%
30 | O=C1NC(=O)C(c2cn(CCCn3ccnc3)c3ccccc23)=C1Nc1ccccc1 | 58%
31 | N#C/C(=C1/Nc2ccccc2S1)c1ccnc(NCCc2cccnc2)n1 | 37%
32 | CN(C)S(=O)(=O)c1ccc2c(c1)/C(=C/c1cc3c([nH]1)CCCC3)C(=O)N2 | 91%
33 | O=C(Nc1nc2ccccc2n1CCN1CCOCC1)c1cccc([N+](=O)[O-])c1 | 86%
34 | COc1cc2c(cc1OC)-c1n[nH]c(Nc3cccc(F)c3)c1C2 | 101%
35 | NC(=O)c1ccc(-c2nc(-c3ccc4c(c3)OCCO4)c(-c3ccccn3)[nH]2)cc1 | 86%
36 | O=C1Nc2ccccc2/C1=C\c1c(Cl)[nH]c2ccccc12 | 79%
37 | O=C(c1cc2cc(O)ccc2[nH]1)c1cc2cc(O)ccc2[nH]1 | 34%
38 | COc1cc2nccc(Oc3ccc(NC(=O)Nc4cc(C)on4)c(Cl)c3)c2cc1OC | 59%
39 | O=c1c(-c2ccc(F)cc2)c(-c2ccncc2)[nH]n1-c1ccc(Cl)cc1 | 71%
40 | Oc1cccc(-c2nc(N3CCOCC3)c3oc4ncccc4c3n2)c1 | 92%
41 | N#Cc1c(NC(=O)c2cccc3ccccc23)sc2c1CCCC2 | 84%
42 | CCN1/C(=C/C(C)=O)Sc2ccc(OC)cc21 | 42%
43 | COc1ccc(CNC(=O)Nc2ncc([N+](=O)[O-])s2)cc1 | 59%

Each molecule was assayed against Protein-tyrosine kinase 2-beta (Homo sapiens) (UniProt Q14289). Conditions: at 1 µM.
Chain of Protein-tyrosine kinase 2-beta (Homo sapiens) (Q14289 whole entry, looked up): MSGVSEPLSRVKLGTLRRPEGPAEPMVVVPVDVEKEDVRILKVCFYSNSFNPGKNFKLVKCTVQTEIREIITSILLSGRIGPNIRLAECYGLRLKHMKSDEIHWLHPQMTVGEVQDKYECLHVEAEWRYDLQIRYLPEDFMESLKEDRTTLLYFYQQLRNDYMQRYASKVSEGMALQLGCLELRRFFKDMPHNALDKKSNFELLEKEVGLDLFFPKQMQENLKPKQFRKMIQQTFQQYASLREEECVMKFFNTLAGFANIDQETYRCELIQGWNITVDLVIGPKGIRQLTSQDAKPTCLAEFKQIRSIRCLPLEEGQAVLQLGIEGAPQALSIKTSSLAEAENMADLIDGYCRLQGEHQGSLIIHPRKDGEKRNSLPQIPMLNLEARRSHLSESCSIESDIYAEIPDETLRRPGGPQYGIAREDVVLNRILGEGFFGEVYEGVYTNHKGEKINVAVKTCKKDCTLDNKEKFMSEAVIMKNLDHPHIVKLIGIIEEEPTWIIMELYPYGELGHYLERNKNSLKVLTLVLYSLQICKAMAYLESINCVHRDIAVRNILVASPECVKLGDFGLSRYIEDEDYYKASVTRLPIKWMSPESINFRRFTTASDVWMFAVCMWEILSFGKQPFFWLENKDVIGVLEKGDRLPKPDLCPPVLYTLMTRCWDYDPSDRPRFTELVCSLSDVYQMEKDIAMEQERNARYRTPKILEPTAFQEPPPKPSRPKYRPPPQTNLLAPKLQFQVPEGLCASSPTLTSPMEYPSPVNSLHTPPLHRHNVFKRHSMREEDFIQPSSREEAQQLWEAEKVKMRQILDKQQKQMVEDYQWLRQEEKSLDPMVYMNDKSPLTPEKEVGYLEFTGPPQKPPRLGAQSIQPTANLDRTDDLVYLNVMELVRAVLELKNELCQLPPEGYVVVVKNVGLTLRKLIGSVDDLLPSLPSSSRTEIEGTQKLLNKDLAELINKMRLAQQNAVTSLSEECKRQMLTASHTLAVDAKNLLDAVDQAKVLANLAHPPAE

Row | SMILES | residual activity
44 | N#C/C(=C\c1ccc(O)c(O)c1)C(=O)NCc1ccccc1 | 146%
45 | O=C(Nc1ccc(Cl)cc1)c1ccccc1NCc1ccncc1 | 128%
46 | O=C1NC(=O)C(c2cn(CCCO)c3ncccc23)=C1c1cnccn1 | 100%
47 | COc1ccc2c(c1)c(C1=C(c3c[nH]c4ccccc34)C(=O)NC1=O)cn2CCCN(C)C | 116%
48 | Nc1nc(Nc2ccc(S(N)(=O)=O)cc2)nn1C(=O)c1c(F)cccc1F | 55%
49 | CCCCc1c(-c2ccc(OC)cc2)[nH]c2nccnc12 | 54%
50 | CCN(CC)CCNC(=O)c1c(C)[nH]c(/C=C2\C(=O)Nc3ccc(Cl)cc32)c1C | 15%
51 | Cn1c2ccccc2c2c3c(c4c5ccccc5n(CCC#N)c4c21)CNC3=O | 4%
52 | NCCNc1ncc(C(N)=O)c(Nc2cccc(C(F)(F)F)c2)n1 | 27%
53 | O=C1NC(=O)C(c2cn(CCCn3ccnc3)c3ccccc23)=C1Nc1ccccc1 | 121%
54 | O=C1NC(=O)C(c2c[nH]c3ccccc23)=C1c1c[nH]c2ccccc12 | 97%
55 | O=C(Nc1nc2ccccc2n1CCN1CCOCC1)c1cccc([N+](=O)[O-])c1 | 114%
56 | COc1cc2c(cc1OC)-c1n[nH]c(Nc3cccc(F)c3)c1C2 | 79%
57 | O=c1cc(N2CCOCC2)oc2c(-c3ccccc3)cccc12 | 127%
58 | O=C(c1cc2cc(O)ccc2[nH]1)c1cc2cc(O)ccc2[nH]1 | 68%
59 | COc1cc2nccc(Oc3ccc(NC(=O)Nc4cc(C)on4)c(Cl)c3)c2cc1OC | 34%
60 | c1ccc(-c2cnc(Nc3ccc(OCCN4CCCC4)cc3)s2)cc1 | 105%
61 | Oc1cccc(-c2nc(N3CCOCC3)c3oc4ncccc4c3n2)c1 | 142%
62 | COc1ccc(CNC(=O)Nc2ncc([N+](=O)[O-])s2)cc1 | 72%
